Test results from the supplement of paper PMC11732987, “Enantioselective OTUD7B fragment discovery through chemoproteomics screening and high-throughput optimisation” (Communications Chemistry, 2025).

What was measured:
Assay in all cases: log2 ratio of Biotin-Ahx-Ub-VS probe labelling (fragment/DMSO); higher = less target engagement (more negative = stronger competition), active = hit call of the paper (q ≤ 0.05, log2 ratio ≤ -1)
Conditions in all cases: compound concentration: 200 uM; treatment time: 3 h
[1] = molecular target: USP34 (UniProt Q70CQ2)
Summary of the method: (§1)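 The table lists average log2 ratios of fragment over vehicle, from an unpaired t-test on global-median-normalised Spectronaut label-free quantities. Proteins with ≥2 unique peptides were used. Samples were HEK293T lysate (495 µg) treated in triplicate with fragment at 200 µM or vehicle for 3 h, then with Biotin-Ahx-Ub-VS (0.5 µM final) for 1 h, with labelled DUBs NeutrAvidin-enriched and run by diaPASEF LC-MS/MS.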

[2] = molecular target: T1, USP36 (UniProt Q9P275)
T1 sequence (whole entry): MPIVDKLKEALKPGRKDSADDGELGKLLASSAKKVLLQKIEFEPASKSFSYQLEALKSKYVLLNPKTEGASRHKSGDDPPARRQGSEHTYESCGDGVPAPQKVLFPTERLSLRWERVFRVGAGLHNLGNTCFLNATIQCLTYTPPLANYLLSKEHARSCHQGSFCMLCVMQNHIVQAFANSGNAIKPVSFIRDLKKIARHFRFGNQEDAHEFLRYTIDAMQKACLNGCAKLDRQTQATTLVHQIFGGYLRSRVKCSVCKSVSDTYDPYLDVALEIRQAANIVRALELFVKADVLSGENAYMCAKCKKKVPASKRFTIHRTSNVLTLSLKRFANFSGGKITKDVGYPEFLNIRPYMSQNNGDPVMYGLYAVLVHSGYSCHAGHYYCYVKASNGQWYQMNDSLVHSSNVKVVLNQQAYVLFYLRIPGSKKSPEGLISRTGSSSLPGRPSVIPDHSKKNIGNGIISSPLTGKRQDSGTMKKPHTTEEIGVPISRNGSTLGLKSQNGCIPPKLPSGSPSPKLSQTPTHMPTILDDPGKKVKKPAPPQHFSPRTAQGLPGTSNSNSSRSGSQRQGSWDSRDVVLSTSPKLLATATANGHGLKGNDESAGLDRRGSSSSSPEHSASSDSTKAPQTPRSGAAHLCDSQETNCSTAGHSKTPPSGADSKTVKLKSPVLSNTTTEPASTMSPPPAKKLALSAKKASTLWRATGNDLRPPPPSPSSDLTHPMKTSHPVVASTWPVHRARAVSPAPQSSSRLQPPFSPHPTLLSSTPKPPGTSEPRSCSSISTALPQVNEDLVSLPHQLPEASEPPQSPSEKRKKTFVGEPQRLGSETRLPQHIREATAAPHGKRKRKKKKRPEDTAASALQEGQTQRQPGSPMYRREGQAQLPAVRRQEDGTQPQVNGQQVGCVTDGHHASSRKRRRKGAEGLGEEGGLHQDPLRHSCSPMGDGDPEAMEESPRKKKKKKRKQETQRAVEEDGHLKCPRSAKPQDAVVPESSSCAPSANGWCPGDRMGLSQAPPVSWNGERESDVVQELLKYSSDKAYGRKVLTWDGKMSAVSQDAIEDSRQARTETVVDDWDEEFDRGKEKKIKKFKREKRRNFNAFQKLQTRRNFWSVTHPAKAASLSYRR
Summary of the method: as §1

[3] = molecular target: T2, USP38 (UniProt Q8NB14)
T2 sequence (whole entry): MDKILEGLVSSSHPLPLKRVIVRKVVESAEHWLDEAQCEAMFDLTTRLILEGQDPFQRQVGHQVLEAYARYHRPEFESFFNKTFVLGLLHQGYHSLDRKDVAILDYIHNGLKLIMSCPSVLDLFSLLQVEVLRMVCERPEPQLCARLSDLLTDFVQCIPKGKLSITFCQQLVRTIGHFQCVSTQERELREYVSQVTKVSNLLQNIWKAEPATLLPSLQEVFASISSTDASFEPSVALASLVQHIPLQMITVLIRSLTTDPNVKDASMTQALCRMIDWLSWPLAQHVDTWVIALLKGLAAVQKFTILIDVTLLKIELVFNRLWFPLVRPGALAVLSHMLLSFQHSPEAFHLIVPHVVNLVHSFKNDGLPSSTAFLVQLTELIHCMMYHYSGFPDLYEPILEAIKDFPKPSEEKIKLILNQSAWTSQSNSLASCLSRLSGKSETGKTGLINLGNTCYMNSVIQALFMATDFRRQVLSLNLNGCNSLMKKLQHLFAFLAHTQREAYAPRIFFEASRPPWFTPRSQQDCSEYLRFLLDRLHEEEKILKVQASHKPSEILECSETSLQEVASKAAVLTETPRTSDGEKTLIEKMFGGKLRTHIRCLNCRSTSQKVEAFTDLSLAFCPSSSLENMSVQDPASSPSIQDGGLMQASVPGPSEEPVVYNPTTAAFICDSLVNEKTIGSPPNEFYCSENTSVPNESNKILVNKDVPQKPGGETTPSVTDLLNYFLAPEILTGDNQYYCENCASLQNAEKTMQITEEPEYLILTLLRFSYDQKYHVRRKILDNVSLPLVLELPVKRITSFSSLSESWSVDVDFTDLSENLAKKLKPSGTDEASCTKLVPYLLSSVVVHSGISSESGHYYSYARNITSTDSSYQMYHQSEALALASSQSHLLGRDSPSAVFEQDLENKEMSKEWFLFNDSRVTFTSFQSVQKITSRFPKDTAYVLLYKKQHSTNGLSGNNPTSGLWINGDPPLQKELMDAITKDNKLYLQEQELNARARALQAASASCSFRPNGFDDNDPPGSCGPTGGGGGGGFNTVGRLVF
Summary of the method: as §1

[4] = molecular target: T3, USP39 (UniProt Q53GS9)
T3 sequence (whole entry): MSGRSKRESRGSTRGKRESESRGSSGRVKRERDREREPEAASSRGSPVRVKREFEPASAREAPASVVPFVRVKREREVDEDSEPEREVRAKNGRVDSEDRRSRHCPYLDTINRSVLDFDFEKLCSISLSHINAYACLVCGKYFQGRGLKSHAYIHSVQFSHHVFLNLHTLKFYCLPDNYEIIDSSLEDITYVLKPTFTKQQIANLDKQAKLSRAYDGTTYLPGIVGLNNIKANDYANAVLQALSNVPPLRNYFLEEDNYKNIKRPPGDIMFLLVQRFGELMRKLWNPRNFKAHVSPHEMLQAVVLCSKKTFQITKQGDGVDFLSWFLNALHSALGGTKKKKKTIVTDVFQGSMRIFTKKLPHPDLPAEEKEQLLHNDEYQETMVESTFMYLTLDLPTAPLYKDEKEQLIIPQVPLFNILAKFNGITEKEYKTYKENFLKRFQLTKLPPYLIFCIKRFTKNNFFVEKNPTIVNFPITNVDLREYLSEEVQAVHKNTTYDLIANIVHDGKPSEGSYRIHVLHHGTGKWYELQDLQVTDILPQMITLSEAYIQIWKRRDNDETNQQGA
Summary of the method: as §1

[5] = molecular target: T4, USP4 (UniProt Q13107)
T4 sequence (whole entry): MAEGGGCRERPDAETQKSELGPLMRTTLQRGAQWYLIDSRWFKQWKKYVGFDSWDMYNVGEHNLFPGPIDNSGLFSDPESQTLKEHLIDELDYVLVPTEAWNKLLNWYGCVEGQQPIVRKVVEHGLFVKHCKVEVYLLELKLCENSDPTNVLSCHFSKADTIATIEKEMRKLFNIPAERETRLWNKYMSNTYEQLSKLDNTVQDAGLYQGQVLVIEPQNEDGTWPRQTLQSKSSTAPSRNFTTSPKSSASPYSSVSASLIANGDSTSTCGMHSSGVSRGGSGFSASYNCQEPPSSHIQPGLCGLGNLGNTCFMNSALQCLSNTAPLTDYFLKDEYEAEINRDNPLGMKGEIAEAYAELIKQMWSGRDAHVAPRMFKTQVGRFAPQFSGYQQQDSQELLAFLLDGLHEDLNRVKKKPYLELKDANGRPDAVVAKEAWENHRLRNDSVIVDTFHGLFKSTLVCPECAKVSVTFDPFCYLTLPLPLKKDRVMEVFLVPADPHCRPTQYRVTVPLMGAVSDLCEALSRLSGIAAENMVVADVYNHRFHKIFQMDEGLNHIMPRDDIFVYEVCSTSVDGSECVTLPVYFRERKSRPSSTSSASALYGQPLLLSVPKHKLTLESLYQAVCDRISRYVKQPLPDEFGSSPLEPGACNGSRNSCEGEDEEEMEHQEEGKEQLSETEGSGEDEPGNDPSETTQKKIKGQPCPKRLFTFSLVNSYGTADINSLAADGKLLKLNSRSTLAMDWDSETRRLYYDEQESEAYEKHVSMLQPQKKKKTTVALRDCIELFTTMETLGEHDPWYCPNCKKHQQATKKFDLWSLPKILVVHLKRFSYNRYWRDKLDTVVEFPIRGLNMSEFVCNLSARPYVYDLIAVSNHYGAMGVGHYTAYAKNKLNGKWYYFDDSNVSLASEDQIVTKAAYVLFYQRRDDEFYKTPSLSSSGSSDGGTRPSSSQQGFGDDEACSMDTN
Summary of the method: as §1

Measured: log2 ratio of Biotin-Ahx-Ub-VS probe labelling

Sequence of USP34 (Q70CQ2 whole entry, the tested form may be a part): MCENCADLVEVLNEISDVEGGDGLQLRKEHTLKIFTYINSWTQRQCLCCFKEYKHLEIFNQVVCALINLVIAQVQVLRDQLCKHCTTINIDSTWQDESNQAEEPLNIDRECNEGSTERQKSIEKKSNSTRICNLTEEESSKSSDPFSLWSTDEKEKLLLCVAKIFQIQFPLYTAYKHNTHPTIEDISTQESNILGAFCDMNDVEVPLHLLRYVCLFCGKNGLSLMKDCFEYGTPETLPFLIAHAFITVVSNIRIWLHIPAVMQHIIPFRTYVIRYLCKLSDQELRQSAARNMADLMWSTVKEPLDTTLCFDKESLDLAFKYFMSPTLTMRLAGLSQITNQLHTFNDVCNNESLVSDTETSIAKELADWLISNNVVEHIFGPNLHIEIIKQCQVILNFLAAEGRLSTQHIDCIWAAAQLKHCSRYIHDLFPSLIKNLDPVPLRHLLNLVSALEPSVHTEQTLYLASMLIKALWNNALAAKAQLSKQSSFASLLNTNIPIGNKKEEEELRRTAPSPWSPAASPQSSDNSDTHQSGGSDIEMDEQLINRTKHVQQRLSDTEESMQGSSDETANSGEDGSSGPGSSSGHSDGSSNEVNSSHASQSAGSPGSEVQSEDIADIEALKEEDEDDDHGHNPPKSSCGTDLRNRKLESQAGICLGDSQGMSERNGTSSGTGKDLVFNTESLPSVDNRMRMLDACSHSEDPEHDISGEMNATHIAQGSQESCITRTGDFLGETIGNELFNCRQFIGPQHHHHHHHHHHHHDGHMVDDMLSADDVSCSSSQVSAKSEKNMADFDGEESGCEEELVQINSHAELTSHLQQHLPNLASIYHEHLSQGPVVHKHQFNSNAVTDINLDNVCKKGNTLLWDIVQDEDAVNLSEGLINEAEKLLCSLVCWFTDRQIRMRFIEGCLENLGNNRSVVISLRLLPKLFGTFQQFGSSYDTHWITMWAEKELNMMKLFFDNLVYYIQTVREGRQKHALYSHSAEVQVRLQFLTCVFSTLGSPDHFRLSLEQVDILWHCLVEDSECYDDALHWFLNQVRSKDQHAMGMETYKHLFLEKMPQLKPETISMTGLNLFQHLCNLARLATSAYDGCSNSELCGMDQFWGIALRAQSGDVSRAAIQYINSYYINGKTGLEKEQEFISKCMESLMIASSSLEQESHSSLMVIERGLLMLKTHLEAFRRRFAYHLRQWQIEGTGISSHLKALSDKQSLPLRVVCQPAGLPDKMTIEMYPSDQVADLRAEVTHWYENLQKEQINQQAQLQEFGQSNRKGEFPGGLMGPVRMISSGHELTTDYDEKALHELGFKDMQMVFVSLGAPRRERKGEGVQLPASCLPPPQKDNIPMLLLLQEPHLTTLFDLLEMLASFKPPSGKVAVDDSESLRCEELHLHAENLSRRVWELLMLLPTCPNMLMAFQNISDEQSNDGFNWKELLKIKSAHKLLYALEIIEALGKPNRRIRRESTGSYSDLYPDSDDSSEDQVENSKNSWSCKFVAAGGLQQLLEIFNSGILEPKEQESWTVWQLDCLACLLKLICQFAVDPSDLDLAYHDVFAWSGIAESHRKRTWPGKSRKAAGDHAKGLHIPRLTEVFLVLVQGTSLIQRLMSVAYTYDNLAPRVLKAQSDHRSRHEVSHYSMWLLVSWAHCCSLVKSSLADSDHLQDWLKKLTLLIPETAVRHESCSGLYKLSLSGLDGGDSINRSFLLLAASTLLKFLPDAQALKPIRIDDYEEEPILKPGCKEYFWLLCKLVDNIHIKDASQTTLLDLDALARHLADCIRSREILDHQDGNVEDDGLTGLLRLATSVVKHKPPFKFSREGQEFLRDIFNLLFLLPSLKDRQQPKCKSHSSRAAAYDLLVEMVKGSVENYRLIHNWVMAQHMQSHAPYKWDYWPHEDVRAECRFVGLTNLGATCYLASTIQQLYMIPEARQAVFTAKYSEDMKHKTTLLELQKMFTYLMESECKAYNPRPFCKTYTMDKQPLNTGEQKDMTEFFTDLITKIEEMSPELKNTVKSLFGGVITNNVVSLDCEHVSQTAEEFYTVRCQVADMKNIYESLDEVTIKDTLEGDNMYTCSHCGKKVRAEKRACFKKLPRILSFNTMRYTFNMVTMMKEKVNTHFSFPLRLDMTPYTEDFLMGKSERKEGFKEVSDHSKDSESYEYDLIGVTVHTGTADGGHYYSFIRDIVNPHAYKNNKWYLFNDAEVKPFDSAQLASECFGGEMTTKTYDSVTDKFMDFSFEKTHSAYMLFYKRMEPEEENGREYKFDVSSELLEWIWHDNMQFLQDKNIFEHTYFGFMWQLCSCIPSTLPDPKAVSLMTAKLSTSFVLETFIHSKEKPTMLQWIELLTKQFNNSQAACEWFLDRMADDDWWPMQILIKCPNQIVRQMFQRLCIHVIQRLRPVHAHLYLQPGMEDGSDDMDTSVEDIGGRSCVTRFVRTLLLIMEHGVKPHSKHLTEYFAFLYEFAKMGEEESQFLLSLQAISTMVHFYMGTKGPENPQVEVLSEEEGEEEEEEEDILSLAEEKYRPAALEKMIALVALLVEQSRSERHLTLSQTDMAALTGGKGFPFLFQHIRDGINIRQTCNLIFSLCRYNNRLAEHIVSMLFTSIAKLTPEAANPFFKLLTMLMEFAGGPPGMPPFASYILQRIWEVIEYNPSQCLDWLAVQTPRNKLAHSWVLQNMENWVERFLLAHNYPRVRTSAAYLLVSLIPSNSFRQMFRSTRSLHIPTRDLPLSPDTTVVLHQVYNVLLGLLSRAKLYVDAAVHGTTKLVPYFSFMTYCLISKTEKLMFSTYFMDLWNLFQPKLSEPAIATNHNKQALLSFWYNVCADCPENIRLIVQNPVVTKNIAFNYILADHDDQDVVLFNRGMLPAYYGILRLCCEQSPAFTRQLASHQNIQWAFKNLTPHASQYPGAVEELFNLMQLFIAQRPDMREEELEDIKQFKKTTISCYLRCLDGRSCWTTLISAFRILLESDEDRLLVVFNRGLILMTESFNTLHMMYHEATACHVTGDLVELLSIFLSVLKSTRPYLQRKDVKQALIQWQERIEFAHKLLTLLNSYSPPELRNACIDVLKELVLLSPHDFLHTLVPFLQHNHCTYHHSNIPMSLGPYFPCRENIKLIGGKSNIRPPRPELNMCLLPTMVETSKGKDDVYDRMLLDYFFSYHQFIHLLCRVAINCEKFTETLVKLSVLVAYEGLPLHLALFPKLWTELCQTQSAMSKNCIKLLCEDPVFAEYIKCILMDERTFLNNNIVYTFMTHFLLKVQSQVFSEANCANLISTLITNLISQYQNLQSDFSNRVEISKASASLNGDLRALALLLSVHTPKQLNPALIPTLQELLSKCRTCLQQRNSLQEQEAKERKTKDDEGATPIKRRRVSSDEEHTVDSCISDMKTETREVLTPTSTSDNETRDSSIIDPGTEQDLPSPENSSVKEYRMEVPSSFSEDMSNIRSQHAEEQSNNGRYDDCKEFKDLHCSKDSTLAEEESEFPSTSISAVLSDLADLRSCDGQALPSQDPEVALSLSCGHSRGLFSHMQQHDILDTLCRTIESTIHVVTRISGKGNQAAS

CCC1c2ccsc2CCN1C(=O)CCl (stereo not given)
inactive: [1] -0.381 | [2] -0.0771 | [3] -0.204 | [4] 0.162 | [5] -0.497
